{"source": "the supplement of paper PMC8728848", "binders": {"B1": {"name": "ArathEULS3 TAP (Arabidopsis thaliana) (protein)", "chain": "IDENLYFQGGSMDEKTTGWRGGHVVEGLAGELEQLRARLEHHPQGQREPGGGGSLEITSLYKKAGFMEHHHQHHRHHQRDDGEDDRQSFGVPPPHVDAPPQPHGLYQSQPHFDPYAPTPQAPAPYRSETQFEPHAPPPYRSEPYFETPAPPPSFGHVSHVGHQSPNESYPPEHHRYGGYQQPSNSLLESHGDHSGVTHVAHHSSNQPQSSSGVYHKPDENRLPDNLAGLAGRATVKVYSKAEPNYNLTIRDGKVILAPADPSDEAQHWYKDEKYSTKVKDADGHPCFALVNKATGEAMKHSVGATHPVHLIRYVPDKLDESVLWTESKDFGDGYRTIRMVNNTRLNVDAYHGDSKSGGVRDGTTIVLWDWNKGDNQLWKIFPF"}}, "assay_in_all_cases": "glycan array binding signal (z-score within array); higher = stronger binding", "conditions_in_all_cases": "glycan notation: IUPAC condensed, linker removed", "key": {"[1]": {"target": "GlcA(b1-3)GlcNAc", "summary_of_the_method": "(§1)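 From the Consortium for Functional Glycomics database, 3228 arrays were curated, keeping only those whose protein sequence was available. Binding is given as a within-array Z-score averaged across arrays sharing a protein sequence and across linkers. Negative Z-scores can be read as non-binding.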"}, "[2]": {"target": "GlcNAc(a1-4)Gal(b1-4)GlcNAc(b1-3)Gal(b1-4)GlcNAc(b1-3)Gal(b1-4)GlcNAc", "summary_of_the_method": "as §1"}, "[3]": {"target": "GlcNAc(b1-2)Man(a1-3)[GlcNAc(b1-2)Man(a1-6)]Man(b1-4)GlcNAc(b1-4)[Fuc(a1-6)]GlcNAc", "summary_of_the_method": "as §1"}, "[4]": {"target": "GlcNAc(b1-2)[GlcNAc(b1-4)]Man(a1-3)[GlcNAc(b1-4)][GlcNAc(b1-2)[GlcNAc(b1-6)]Man(a1-6)]Man(b1-4)GlcNAc(b1-4)[Fuc(a1-6)]GlcNAc", "summary_of_the_method": "as §1"}, "[5]": {"target": "GlcNAc(b1-3)Gal(b1-4)GlcNAc", "summary_of_the_method": "as §1"}, "[6]": {"target": "GlcNAc(b1-3)Gal(b1-4)GlcNAc(b1-2)Man(a1-3)[GlcNAc(b1-3)Gal(b1-4)GlcNAc(b1-2)Man(a1-6)]Man(b1-4)GlcNAc(b1-4)GlcNAc", "summary_of_the_method": "as §1"}, "[7]": {"target": "GlcNAc(b1-3)Gal(b1-4)GlcNAc(b1-3)Gal(b1-4)GlcNAc", "summary_of_the_method": "as §1"}, "[8]": {"target": "GlcNAc(b1-3)Gal(b1-4)GlcNAc(b1-3)Gal(b1-4)GlcNAc(b1-2)Man(a1-3)[GlcNAc(b1-3)Gal(b1-4)GlcNAc(b1-3)Gal(b1-4)GlcNAc(b1-2)Man(a1-6)]Man(b1-4)GlcNAc(b1-4)GlcNAc", "summary_of_the_method": "as §1"}, "[9]": {"target": "GlcNAc(b1-3)Gal(b1-4)GlcNAc(b1-3)Gal(b1-4)GlcNAc(b1-3)Gal(b1-4)GlcNAc(b1-2)Man(a1-3)[GlcNAc(b1-3)Gal(b1-4)GlcNAc(b1-3)Gal(b1-4)GlcNAc(b1-3)Gal(b1-4)GlcNAc(b1-2)Man(a1-6)]Man(b1-4)GlcNAc(b1-4)[Fuc(a1-6)]GlcNAc", "summary_of_the_method": "as §1"}, "[10]": {"target": "GlcNAc(b1-3)Gal(b1-4)GlcNAc(b1-3)Gal(b1-4)GlcNAc(b1-3)Gal(b1-4)GlcNAc(b1-3)Gal(b1-4)GlcNAc(b1-2)Man(a1-3)[GlcNAc(b1-3)Gal(b1-4)GlcNAc(b1-3)Gal(b1-4)GlcNAc(b1-3)Gal(b1-4)GlcNAc(b1-3)Gal(b1-4)GlcNAc(b1-2)Man(a1-6)]Man(b1-4)GlcNAc(b1-4)GlcNAc", "summary_of_the_method": "as §1"}, "[11]": {"target": "GlcNAc(b1-3)Gal(b1-4)GlcNAc(b1-3)Gal(b1-4)GlcNAc(b1-3)Gal(b1-4)GlcNAc(b1-3)Gal(b1-4)GlcNAc(b1-2)[GlcNAc(b1-3)Gal(b1-4)GlcNAc(b1-3)Gal(b1-4)GlcNAc(b1-3)Gal(b1-4)GlcNAc(b1-3)Gal(b1-4)GlcNAc(b1-6)]Man(a1-6)[GlcNAc(b1-3)Gal(b1-4)GlcNAc(b1-3)Gal(b1-4)GlcNAc(b1-3)Gal(b1-4)GlcNAc(b1-3)Gal(b1-4)GlcNAc(b1-2)Man(a1-3)]Man(b1-4)GlcNAc(b1-4)[Fuc(a1-6)]GlcNAc", "summary_of_the_method": "as §1"}, "[12]": {"target": "GlcNAc(b1-3)Gal(b1-4)GlcNAc(b1-6)[Gal(b1-3)]GalNAc", "summary_of_the_method": "as §1"}, "[13]": {"target": "GlcNAc(b1-3)Man", "summary_of_the_method": "as §1"}, "[14]": {"target": "Kdn(a2-6)Gal(b1-4)GlcNAc", "summary_of_the_method": "as §1"}, "[15]": {"target": "Man(a1-3)[Man(a1-6)]Man(a1-6)[Man(a1-3)]Man(b1-4)GlcNAc(b1-4)GlcNAc", "summary_of_the_method": "as §1"}, "[16]": {"target": "Man(b1-4)GlcNAc", "summary_of_the_method": "as §1"}, "[17]": {"target": "Neu5Ac(a2-3)Gal", "summary_of_the_method": "as §1"}, "[18]": {"target": "Neu5Ac(a2-3)Gal(b1-3)GlcNAc(b1-2)Man(a1-3)[GlcNAc(b1-4)][Neu5Ac(a2-3)Gal(b1-3)GlcNAc(b1-2)Man(a1-6)]Man(b1-4)GlcNAc(b1-4)GlcNAc", "summary_of_the_method": "as §1"}, "[19]": {"target": "Neu5Ac(a2-3)Gal(b1-3)GlcNAc(b1-2)[Neu5Ac(a2-3)Gal(b1-3)GlcNAc(b1-4)]Man(a1-6)[Neu5Ac(a2-3)Gal(b1-3)GlcNAc(b1-2)Man(a1-3)]Man(b1-4)GlcNAc(b1-4)GlcNAc", "summary_of_the_method": "as §1"}, "[20]": {"target": "Neu5Ac(a2-3)Gal(b1-3)GlcNAc(b1-3)Gal(b1-4)GlcNAc", "summary_of_the_method": "as §1"}, "[21]": {"target": "Neu5Ac(a2-3)Gal(b1-3)GlcNAc6S", "summary_of_the_method": "as §1"}, "[22]": {"target": "Neu5Ac(a2-3)Gal(b1-3)[Fuc(a1-4)]GlcNAc", "summary_of_the_method": "as §1"}, "[23]": {"target": "Neu5Ac(a2-3)Gal(b1-3)[Neu5Ac(a2-6)]GlcNAc(b1-3)[Fuc(a1-3)[Gal(b1-4)]GlcNAc(b1-6)]Gal(b1-4)Glc", "summary_of_the_method": "as §1"}, "[24]": {"target": "Neu5Ac(a2-3)Gal(b1-4)GlcNAc(b1-2)Man(a1-3)[Neu5Ac(a2-3)Gal(b1-4)GlcNAc(b1-2)Man(a1-6)]Man(b1-4)GlcNAc(b1-4)[Fuc(a1-6)]GlcNAc", "summary_of_the_method": "as §1"}, "[25]": {"target": "Neu5Ac(a2-3)Gal(b1-4)GlcNAc(b1-3)Gal(b1-4)GlcNAc(b1-3)[Neu5Ac(a2-3)Gal(b1-4)GlcNAc(b1-3)Gal(b1-4)GlcNAc(b1-6)]GalNAc", "summary_of_the_method": "as §1"}, "[26]": {"target": "Neu5Ac(a2-3)Gal(b1-4)GlcNAc(b1-6)[Neu5Ac(a2-3)Gal(b1-3)]GalNAc", "summary_of_the_method": "as §1"}, "[27]": {"target": "Neu5Ac(a2-3)Gal(b1-4)GlcNAc6S", "summary_of_the_method": "as §1"}, "[28]": {"target": "Neu5Ac(a2-3)Gal(b1-4)[Fuc(a1-3)]GlcNAc(b1-3)Gal(b1-4)GlcNAc", "summary_of_the_method": "as §1"}, "[29]": {"target": "Neu5Ac(a2-3)GalNAc", "summary_of_the_method": "as §1"}, "[30]": {"target": "Neu5Ac(a2-3)[GalNAc(b1-4)]Gal(b1-4)Glc", "summary_of_the_method": "as §1"}}, "note": "Many of the other results were omitted from the sample, so the strongest signals are more common in it than they were.", "data": [{"binder": "B1", "values": [{"measurement": "glycan array binding signal (z-score)", "setting": "[1]", "result": -0.1}, {"measurement": "glycan array binding signal (z-score)", "setting": "[2]", "result": 0.236}, {"measurement": "glycan array binding signal (z-score)", "setting": "[3]", "result": -0.928}, {"measurement": "glycan array binding signal (z-score)", "setting": "[4]", "result": -0.659}, {"measurement": "glycan array binding signal (z-score)", "setting": "[5]", "result": -0.59}, {"measurement": "glycan array binding signal (z-score)", "setting": "[6]", "result": -0.107}, {"measurement": "glycan array binding signal (z-score)", "setting": "[7]", "result": 0.442}, {"measurement": "glycan array binding signal (z-score)", "setting": "[8]", "result": 2.26}, {"measurement": "glycan array binding signal (z-score)", "setting": "[9]", "result": 2.42}, {"measurement": "glycan array binding signal (z-score)", "setting": "[10]", "result": 0.229}, {"measurement": "glycan array binding signal (z-score)", "setting": "[11]", "result": 3.16}, {"measurement": "glycan array binding signal (z-score)", "setting": "[12]", "result": -0.045}, {"measurement": "glycan array binding signal (z-score)", "setting": "[13]", "result": 0.29}, {"measurement": "glycan array binding signal (z-score)", "setting": "[14]", "result": 0.575}, {"measurement": "glycan array binding signal (z-score)", "setting": "[15]", "result": 3.03}, {"measurement": "glycan array binding signal (z-score)", "setting": "[16]", "result": -0.658}, {"measurement": "glycan array binding signal (z-score)", "setting": "[17]", "result": -1.33}, {"measurement": "glycan array binding signal (z-score)", "setting": "[18]", "result": -1.32}, {"measurement": "glycan array binding signal (z-score)", "setting": "[19]", "result": 1.77}, {"measurement": "glycan array binding signal (z-score)", "setting": "[20]", "result": -0.43}, {"measurement": "glycan array binding signal (z-score)", "setting": "[21]", "result": 0.337}, {"measurement": "glycan array binding signal (z-score)", "setting": "[22]", "result": 0.016}, {"measurement": "glycan array binding signal (z-score)", "setting": "[23]", "result": 2.31}, {"measurement": "glycan array binding signal (z-score)", "setting": "[24]", "result": -0.12}, {"measurement": "glycan array binding signal (z-score)", "setting": "[25]", "result": 0.575}, {"measurement": "glycan array binding signal (z-score)", "setting": "[26]", "result": -1.05}, {"measurement": "glycan array binding signal (z-score)", "setting": "[27]", "result": -0.296}, {"measurement": "glycan array binding signal (z-score)", "setting": "[28]", "result": 2.91}, {"measurement": "glycan array binding signal (z-score)", "setting": "[29]", "result": 0.618}, {"measurement": "glycan array binding signal (z-score)", "setting": "[30]", "result": 0.447}]}]}
